About 8,800 targets were measured; listed, in parts, are those with a hit and a random draw of the rest. About 0.5% of all pairs of compound and target were hits. A number with no mark means an inactive call.
Key:
Assay in all cases: log2 fold change, soluble protein after heating vs DMSO (PISA); higher = thermal stabilisation; K562 lysate, 10 uM; active = over 0.2 and 3.5 SD of the protein, either way, in both replicates (recomputed)
[1] = compound: C1=CC=C(C=C1)[C@H](COC2=CC3=C(C=C2)NC(=O)N3)NC(=O)C4=CC=CN(C4=O)CC5=CC(=C(C=C5)F)F
In short: (§1)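 Following dounce homogenisation of K562 pellets in PBS pH 7.4 with 1 mM MgCl2, crude extract at 1 mg/mL protein was incubated for 30 min with 10 μM compound. Aliquots were then heated for 3 min over 48°C-58°C and pooled, NP-40 was added to 0.5% at 4°C, and soluble protein was recovered as the supernatant at 21,000xg for 90 min. Channel-sum-equalised TMTpro 16plex LC-MS/MS quantified this protein. Each value, from duplicates, is a log-two fold change in thermal stability relative to solvent controls.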

[2] = compound: CC1=C(SC2=C1C(=N[C@H](C3=NN=C(N32)C)CC(=O)N)C4=CC=C(C=C4)Cl)C
In short: as §1

[3] = compound: CC1=C2C(=CC=C1)N=C(N(C2=O)C3=CC=CC=C3C)CN4C=NC5=C(N=CN=C54)N
In short: as §1

[4] = compound: Cc1sc2c(c1C)C(c1ccc(Cl)cc1)=N[C@@H](CC(=O)OC(C)(C)C)c1nnc(C)n1-2
In short: as §1

[5] = compound: c1ccc([C@@H]2C[C@H]2NC2CCNCC2)cc1
In short: as §1

Sequence of UniProt P01024 (P01024 whole entry, looked up): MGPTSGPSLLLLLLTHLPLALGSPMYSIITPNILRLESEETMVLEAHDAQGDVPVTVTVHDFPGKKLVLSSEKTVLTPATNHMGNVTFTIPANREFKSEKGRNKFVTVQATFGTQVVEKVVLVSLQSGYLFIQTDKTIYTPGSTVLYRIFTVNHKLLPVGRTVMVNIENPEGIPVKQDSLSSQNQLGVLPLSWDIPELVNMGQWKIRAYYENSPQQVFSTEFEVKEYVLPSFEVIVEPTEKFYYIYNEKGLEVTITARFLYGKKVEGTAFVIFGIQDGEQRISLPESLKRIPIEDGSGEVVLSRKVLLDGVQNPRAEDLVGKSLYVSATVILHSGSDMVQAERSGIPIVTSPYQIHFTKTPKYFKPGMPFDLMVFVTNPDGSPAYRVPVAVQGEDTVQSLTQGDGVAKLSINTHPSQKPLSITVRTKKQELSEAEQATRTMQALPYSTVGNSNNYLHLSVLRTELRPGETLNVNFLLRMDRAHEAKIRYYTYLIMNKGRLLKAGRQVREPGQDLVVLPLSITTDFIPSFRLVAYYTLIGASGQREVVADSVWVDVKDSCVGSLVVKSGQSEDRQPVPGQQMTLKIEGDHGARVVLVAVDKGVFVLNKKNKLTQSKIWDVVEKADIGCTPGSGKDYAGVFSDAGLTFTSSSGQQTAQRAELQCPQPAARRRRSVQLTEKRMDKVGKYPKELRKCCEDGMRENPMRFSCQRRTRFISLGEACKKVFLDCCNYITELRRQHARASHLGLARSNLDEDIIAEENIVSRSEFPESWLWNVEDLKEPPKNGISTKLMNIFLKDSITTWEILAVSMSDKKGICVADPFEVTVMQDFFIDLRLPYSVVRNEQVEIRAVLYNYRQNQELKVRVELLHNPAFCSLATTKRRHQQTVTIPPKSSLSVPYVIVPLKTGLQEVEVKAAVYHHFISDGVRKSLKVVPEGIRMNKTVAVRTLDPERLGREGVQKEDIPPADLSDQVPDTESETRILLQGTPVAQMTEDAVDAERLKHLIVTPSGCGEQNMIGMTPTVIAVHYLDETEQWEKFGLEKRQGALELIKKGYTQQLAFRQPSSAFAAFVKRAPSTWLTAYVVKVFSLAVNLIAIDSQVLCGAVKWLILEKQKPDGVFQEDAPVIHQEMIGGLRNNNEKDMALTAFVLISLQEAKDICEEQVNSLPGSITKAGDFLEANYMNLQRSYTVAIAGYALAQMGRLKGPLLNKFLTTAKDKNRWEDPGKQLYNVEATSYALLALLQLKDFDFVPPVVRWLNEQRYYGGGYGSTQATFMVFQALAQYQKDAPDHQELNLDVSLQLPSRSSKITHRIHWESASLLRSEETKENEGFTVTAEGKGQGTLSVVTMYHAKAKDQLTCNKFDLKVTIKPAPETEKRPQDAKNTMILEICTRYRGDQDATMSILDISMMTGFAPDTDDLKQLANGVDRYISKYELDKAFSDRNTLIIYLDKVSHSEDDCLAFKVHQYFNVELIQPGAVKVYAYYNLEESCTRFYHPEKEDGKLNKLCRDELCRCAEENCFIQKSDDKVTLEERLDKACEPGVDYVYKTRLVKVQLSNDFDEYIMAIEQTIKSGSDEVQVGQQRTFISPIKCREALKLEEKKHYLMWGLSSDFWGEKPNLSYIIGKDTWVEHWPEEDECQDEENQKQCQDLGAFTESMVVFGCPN
Sequence of UniProt Q9Y4P1 (Q9Y4P1 whole entry, looked up): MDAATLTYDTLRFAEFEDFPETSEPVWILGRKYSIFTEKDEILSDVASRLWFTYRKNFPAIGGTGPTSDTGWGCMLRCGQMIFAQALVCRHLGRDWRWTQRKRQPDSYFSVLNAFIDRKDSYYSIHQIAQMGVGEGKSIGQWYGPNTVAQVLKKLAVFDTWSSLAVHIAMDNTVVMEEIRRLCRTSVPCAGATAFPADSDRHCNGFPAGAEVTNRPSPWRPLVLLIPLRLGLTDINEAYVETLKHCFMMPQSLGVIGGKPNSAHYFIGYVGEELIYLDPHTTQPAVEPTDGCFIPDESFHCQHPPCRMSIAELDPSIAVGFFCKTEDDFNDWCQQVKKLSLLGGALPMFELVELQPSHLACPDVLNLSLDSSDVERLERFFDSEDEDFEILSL
Sequence of UniProt O95429 (O95429 whole entry, looked up): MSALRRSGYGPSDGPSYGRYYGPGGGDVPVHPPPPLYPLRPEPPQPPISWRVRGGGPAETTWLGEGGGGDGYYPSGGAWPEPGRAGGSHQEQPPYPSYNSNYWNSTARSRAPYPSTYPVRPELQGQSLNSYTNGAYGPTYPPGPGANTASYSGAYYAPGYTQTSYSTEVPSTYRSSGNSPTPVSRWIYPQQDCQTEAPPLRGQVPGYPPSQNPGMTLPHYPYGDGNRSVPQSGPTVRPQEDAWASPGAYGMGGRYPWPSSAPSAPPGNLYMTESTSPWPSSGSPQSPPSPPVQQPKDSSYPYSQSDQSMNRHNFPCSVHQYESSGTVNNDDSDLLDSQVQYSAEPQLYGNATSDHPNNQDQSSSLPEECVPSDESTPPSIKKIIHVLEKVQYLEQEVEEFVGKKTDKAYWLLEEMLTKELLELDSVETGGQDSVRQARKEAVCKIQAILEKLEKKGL
Sequence of UniProt Q86WJ1 (Q86WJ1 whole entry, looked up): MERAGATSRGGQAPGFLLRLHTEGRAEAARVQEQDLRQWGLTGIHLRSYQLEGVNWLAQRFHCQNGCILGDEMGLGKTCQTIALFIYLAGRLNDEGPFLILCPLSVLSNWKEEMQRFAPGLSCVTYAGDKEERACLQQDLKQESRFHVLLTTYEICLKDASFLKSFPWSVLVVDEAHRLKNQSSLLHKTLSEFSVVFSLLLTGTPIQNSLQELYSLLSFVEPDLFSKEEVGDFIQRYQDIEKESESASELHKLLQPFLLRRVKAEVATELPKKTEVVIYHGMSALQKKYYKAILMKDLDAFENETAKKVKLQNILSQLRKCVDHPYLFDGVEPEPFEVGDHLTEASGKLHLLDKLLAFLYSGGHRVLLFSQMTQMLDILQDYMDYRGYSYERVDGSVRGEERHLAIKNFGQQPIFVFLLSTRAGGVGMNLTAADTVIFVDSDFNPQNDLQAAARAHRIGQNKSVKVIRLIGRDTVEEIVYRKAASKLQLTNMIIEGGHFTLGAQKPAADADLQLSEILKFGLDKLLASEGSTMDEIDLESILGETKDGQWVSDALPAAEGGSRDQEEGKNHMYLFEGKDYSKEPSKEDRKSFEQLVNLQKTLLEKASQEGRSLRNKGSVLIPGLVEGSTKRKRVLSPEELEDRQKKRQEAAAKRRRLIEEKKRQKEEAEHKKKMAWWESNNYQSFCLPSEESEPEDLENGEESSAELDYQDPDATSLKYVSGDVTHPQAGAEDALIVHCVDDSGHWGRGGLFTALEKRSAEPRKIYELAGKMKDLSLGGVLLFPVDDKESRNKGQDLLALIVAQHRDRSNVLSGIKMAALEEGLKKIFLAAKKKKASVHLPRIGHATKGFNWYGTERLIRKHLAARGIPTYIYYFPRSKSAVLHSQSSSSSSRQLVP
Sequence of UniProt Q96SZ6 (Q96SZ6 whole entry, looked up): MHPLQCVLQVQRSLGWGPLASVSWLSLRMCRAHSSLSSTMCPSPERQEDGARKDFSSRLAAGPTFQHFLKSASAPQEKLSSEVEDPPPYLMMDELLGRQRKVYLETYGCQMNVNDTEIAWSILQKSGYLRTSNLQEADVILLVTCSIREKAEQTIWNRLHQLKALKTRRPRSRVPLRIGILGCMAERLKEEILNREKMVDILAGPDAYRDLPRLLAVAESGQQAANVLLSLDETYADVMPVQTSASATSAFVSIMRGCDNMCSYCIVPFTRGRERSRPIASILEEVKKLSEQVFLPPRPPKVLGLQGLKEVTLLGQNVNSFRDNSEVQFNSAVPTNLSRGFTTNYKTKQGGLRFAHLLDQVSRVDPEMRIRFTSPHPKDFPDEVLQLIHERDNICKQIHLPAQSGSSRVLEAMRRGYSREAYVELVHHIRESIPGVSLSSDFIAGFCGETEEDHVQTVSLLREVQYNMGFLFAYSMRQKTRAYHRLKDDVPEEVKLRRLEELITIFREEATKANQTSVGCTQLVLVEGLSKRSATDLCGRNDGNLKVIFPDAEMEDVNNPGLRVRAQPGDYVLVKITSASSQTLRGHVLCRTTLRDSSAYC
Sequence of UniProt P04632 (P04632 whole entry, looked up): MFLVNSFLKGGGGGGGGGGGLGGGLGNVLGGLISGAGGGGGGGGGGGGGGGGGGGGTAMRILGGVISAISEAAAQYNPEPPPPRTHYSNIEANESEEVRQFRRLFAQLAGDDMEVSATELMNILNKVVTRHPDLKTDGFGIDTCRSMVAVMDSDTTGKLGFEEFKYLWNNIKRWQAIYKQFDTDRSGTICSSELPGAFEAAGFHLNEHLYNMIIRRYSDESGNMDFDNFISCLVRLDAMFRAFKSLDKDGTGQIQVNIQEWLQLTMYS
Sequence of UniProt P40227 (P40227 whole entry, looked up): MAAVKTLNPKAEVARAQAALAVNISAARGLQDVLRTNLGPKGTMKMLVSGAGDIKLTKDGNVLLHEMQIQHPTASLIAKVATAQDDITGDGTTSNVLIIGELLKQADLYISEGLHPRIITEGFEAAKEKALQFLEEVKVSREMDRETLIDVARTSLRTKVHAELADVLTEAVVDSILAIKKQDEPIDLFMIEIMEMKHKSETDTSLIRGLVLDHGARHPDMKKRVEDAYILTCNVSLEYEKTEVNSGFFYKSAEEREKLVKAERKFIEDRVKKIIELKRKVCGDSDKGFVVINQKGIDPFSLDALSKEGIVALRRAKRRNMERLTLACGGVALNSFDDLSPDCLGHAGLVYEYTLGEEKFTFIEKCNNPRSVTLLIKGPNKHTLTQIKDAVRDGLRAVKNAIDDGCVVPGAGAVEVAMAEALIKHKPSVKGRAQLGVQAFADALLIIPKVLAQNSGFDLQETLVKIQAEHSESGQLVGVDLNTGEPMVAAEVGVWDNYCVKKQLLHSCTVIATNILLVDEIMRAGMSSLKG

Target	log2 fold change [1]	log2 fold change [2]	log2 fold change [3]	log2 fold change [4]	log2 fold change [5]
C3 (UniProt P01024)	0.013	0.054	0.132	-0.035	-0.03
CDK5RAP3 isoform 4 (UniProt Q96JB5)	-0.011	-0.018	0.022	-0.01	-0.154
ATG4B (UniProt Q9Y4P1)	0.004	0.034	0.017	-0.002	0.051
C18orf25 isoform 2 (UniProt Q96B23)	-0.005	0.224	0.008	0.089	-0.003
CCNC (UniProt P24863)	0.045	-0.09	-0.035	-0.036	-0.129
CAPNS1 (UniProt P04632)	0	-0.041	-0.067	0.057	-0.014
BAG4 (UniProt O95429)	0.059	0.021	-0.023	0.03	0.003
BRD2 isoform 2 (UniProt P25440)	0.024	1.06 (active)	0.081	0.644 (active)	0.071
CDK5RAP1 (UniProt Q96SZ6)	0.266 (active)	-0.117	0.05	-0.023	-0.004
CCT6A (UniProt P40227)	0.007	-0.007	-0.01	0.004	0.025
CHD1L (UniProt Q86WJ1)	-0.012	0.036	0.037	-0.009	0.052
BLM (UniProt P54132)	0.059	0.03	-0.005	-0.002	0.114
